61 compounds from ChEMBL document CHEMBL3988442, “University of Dundee, Small-Polar-MMV Screening Library” (2021) can be followed below.

Among all 48,000 compounds or so, about 13,000 (27%) showed an effect of 50% or more. The list shows a part of the results.

In the assay the test system is Wolbachia pipientis. Kind of assay: Anti-Wolbachia Cell-Based Screen. The conditions noted are these: 5 µM. Details: scale not given: in the data most compounds retested in dose-response had high values. Type of assay: functional.
As for `CO[C@H]1CCN(Cc2nccs2)C[C@@H]1Cc1ccccc1`, the “Percent Effect” value was found to be 1.604%.
Then `COc1ccc(N2CCCC3(C2)CN(c2cccnc2)CCO3)cc1.O=C(O)C(F)(F)F` (stereo unspecified), with 0.9473%; and `O=C(O)C(F)(F)F.O=C([C@H]1COC[C@H]2CN(c3ncc(F)cn3)C[C@H]21)N1CCOCC1`, with -8.043%.
In the case of `CS(=O)(=O)CCNC(=O)C1(c2cccc(Cl)c2)CCCCC1`, the “Percent Effect” value was 4.174%.
For the compound `O=C(CCO)N1CCC2(CCc3ccc(-c4ccoc4)cc32)CC1`, the “Percent Effect” value is on record as -1.453%.
Consider `COc1ccccc1N1CCC(CNCc2cccc(OC)c2OC)C1` (stereo unspecified), for which the “Percent Effect” value is 0.729%.
Take `c1ccc2c(Cc3nnc([C@H]4CCN(C5CCC5)C4)o3)c[nH]c2c1`: the “Percent Effect” value came to -3.783%.
In the case of `O=C(c1cnc[nH]1)N1CCC(Oc2cccnc2)CC1`, the “Percent Effect” value is recorded as -5.216%.
In the case of `O=C1CO[C@@H]2CN(S(=O)(=O)c3ccccc3F)C[C@H]2N1`, the “Percent Effect” value came to 96.68%.
Turning to `COCc1cccc(NC(C)C(=O)N(C)Cc2ccccc2)c1` (stereo unspecified), the “Percent Effect” value stood at -9.622%.
On to `Cn1cc(CN2CCO[C@@H]3CN(Cc4ccoc4)C[C@@H]3C2)cn1.O=C(O)C(F)(F)F.O=C(O)C(F)(F)F`, for which the “Percent Effect” value is listed as 9.777%.
As for `Cc1n[nH]c(C)c1Sc1ccccc1NC(=O)N1CCOCC(O)C1` (stereo unspecified), the “Percent Effect” value stood at -4.124%.
Turning to `CCCc1n[nH]c(C2CN(C(=O)c3ccc4c(c3)COC4)CCO2)n1` (stereo unspecified), the “Percent Effect” value worked out at 124.9%.
Under `CN(CC1(CO)CCOCC1)[C@@H]1c2ccccc2C2(CCNCC2)[C@H]1O` stands 1.582%.
In the case of `CCc1ccc(C(=O)O)cc1S(=O)(=O)Nc1ccc(=O)n(C)c1`, the “Percent Effect” value stood at -7.326%.
Under `CN(CC1CN(CCn2cc(C#N)cn2)CCO1)c1cccnn1` (stereo unspecified) stands -17.7%; under `CC(C(=O)N1CCOCC1)N1CCc2cncnc2C1` (stereo unspecified), 24.13%; under `CC(=O)N1Cc2ccccc2CC2(CCCCN2C)C1` (stereo unspecified), 130.2%.
In the case of `CCN(CC)S(=O)(=O)c1ccc2c(c1)N(Cc1cccnc1)C(=O)CS2`, the “Percent Effect” value turned out to be 103.1%.
On to `O=C(O)C(F)(F)F.c1cnc(N2C[C@H]3CCN(CC4CC4)C[C@H]3C2)cn1`, for which the “Percent Effect” value was found to be 93.44%.
On to `CN(C)CCNC(=O)[C@H]1C[C@@H]2CN(C(=O)NC3CCCC3)C[C@H]1O2.O=C(O)C(F)(F)F`, for which the “Percent Effect” value is listed as 6.498%.
`COc1cc(CNc2nc(C3CC3)no2)cc(OC)c1OC`: the “Percent Effect” value is listed as 3.811%.
In the case of `COCCN1CC[C@@H]2O[C@@H](COCC(=O)N3CCCC3)CC[C@@H]21.O=C(O)C(F)(F)F`, the “Percent Effect” value is on record as -7.716%.
With `CC(C)CC(=O)N1CC(=O)c2sc(Nc3ccc(F)cc3)nc2C1`, the “Percent Effect” value worked out at 97.08%.
For the compound `CN(C)c1nccc(CNC(=O)NCc2ccco2)n1`, the “Percent Effect” value was -7.993%.
For the compound `O=C(Cc1cccs1)N1CCC2(CCCN(CC3CCOCC3)C2)C1` (stereo unspecified), the “Percent Effect” value is -3.748%.
Under `CCCC1(CO)CCCN(C(=O)CN2CCN(CC)CC2)C1` (stereo unspecified) stands 98.5%.
With `CN1CC2(CCN(Cc3cccnc3)CC2)c2cccc(F)c21.Cl`, the “Percent Effect” value is 16.02%.
In the case of `CCc1nccn1CCNC1CCN(c2nc3ccc(Cl)cc3s2)CC1`, the “Percent Effect” value is -30.49%.
Consider `Cn1cccc1CN1CCc2c(nc(-c3ccccn3)[nH]c2=O)C1`, for which the “Percent Effect” value amounted to 114.7%.
Take `c1coc(CN2CCc3onc(Cn4ccnc4)c3C2)c1`: the “Percent Effect” value is listed as -8.337%.
On to `COc1cc(C2(C(=O)N3CCCC(n4cncn4)C3)CC2)ccc1C` (stereo unspecified), for which the “Percent Effect” value amounted to 127.9%.
On to `CCSc1ccccc1C(=O)N(CCOC)Cc1ccoc1`, for which the “Percent Effect” value was determined as 121.3%.
Consider `O=C(O)C(F)(F)F.O=C([C@@H]1COC[C@H]2CN(c3ccncn3)C[C@H]21)N1CCCCO1`, for which the “Percent Effect” value is -6.047%.
Consider `Cc1ncc(CN2CCN(c3ccc4nncn4n3)C(C)C2)s1` (stereo unspecified), for which the “Percent Effect” value was 100.4%.
Then `COc1ccc2[nH]nc(CN3CCC(C(C)N4CCCC4)CC3)c2c1` (stereo unspecified), with -10.16%.
On to `COCC1CN(Cc2ccsc2)Cc2nn(C)cc21.O=C(O)C(F)(F)F` (stereo unspecified), for which the “Percent Effect” value turned out to be 2.999%.
For `O=C(O)C(F)(F)F.O=S(=O)(C1CC1)N1CCc2ncnc(N3CCCC3)c2CC1`, the “Percent Effect” value came out at 105.6%.
`O=C(c1csnn1)N1CCCC(n2cncn2)C1` (stereo unspecified): the “Percent Effect” value was 98.21%.
Then `COc1ccc(CC(C)(O)CNC(=O)c2cccs2)cc1` (stereo unspecified), with 9.514%.
For the compound `Cc1nc(C(=O)N2CCCC2c2c(C)nn(C)c2C)ccc1C#N` (stereo unspecified), the “Percent Effect” value turned out to be -5.29%.
Regarding `CC(Cn1cccn1)NC(=O)N1CCC(NS(C)(=O)=O)CC1` (stereo unspecified), the “Percent Effect” value was 10.97%.
As for `CN1CC(=O)N(c2cnn(C)c2)CC12CCN(C(=O)c1ccsc1)C2.O=C(O)C(F)(F)F` (stereo unspecified), the “Percent Effect” value was -13.31%.
As to `CC(=O)N1CCCC1c1nc(CN(C)C(=O)C(C)C)cc(N(C)C)n1` (stereo unspecified), the “Percent Effect” value came to 95.56%.
Then `CCc1nc(N)nc(N2CCCC3(CCOCC3)C2)c1C`, with 10.4%.
As for `NS(=O)(=O)CCNC(=O)c1cc(Br)c2c(c1)OCCO2`, the “Percent Effect” value worked out at 3.55%.
Then `CC(C)(C)n1ncc(NCCc2ccccc2C(F)(F)F)c(Cl)c1=O`, with 139.1%; and `Cc1ccc(NC(=O)N(C)C)c(C(=O)OCC(=O)NC(C)C(C)C)c1` (stereo unspecified), with -0.8117%.
Turning to `Cc1ccc(CN(CCCN(C)C)Cc2cnc(N(C)C)nc2)o1.O=C(O)CC(O)(CC(=O)O)C(=O)O`, the “Percent Effect” value is 115.6%.
As for `Cc1ccc(F)c2c1CCCN2Cc1cc(=O)n(C)c(=O)n1C`, the “Percent Effect” value is reported as 107.3%.
As to `CC1=C(C(=O)N2CCOC(Cc3cccc(C(F)(F)F)c3)C2)OCCO1` (stereo unspecified), the “Percent Effect” value is -4.78%.
With `O=C(NC1CC(F)(F)C1)[C@]12COC[C@H]1CN(Cc1ccccc1)C2.O=C(O)C(F)(F)F`, the “Percent Effect” value is on record as -29.2%.
Take `COC[C@H]1CNC(=O)[C@@H]2CCN(Cc3ccc(F)cc3)CC[C@H]12.O=C(O)C(F)(F)F`: the “Percent Effect” value is -11.52%.
On to `N#Cc1ccc(NCCCOCC2CCOC2)c(F)c1` (stereo unspecified), for which the “Percent Effect” value is given as -19.41%.
As for `CC(C)NC(=O)[C@H]1C[C@@H]2[C@@H](C1)OCCN2Cc1nccs1.O=C(O)C(F)(F)F`, the “Percent Effect” value is 0.8743%.
Turning to `COC(=O)c1cccc(C2CNCCN2C(C)=O)c1` (stereo unspecified), the “Percent Effect” value was 103.9%.
For the compound `Cc1cccc(NC(=O)CNC(=O)Cn2ncc(Cl)c(Cl)c2=O)c1C`, the “Percent Effect” value is -3.817%.
As for `CN(C)C(=O)CO[C@H]1CN(Cc2nccs2)[C@@H]2COC[C@H]12.O=C(O)C(F)(F)F`, the “Percent Effect” value is reported as 104.4%.
Then `CCCC(=O)NCc1cccc(C(=O)OC)c1`, with -9.94%.
Regarding `Cc1ccc(Oc2ncccc2CNC2CCSCC2)cn1`, the “Percent Effect” value is -8.046%.
For `NC(=O)C(NC(=O)CCc1ccc(Cl)s1)c1ccccc1` (stereo unspecified), the “Percent Effect” value is listed as 7.544%.
